Assay [1] can be described thus: qHTS assay to identify small molecule antagonists of the glucocorticoid receptor (GR) signaling pathway - cell viability counter screen (AID 720693). Further: nearly all actives have a fitted effect of over 55% in size.
Assay [2] can be described thus: qHTS assay for identifying genotoxic compounds that show differential cytotoxicity against isogenic chicken DT40 cell lines with known DNA damage response pathways - wild type cell line (AID 743012). Further: nearly all actives have a fitted effect of over 60% in size. Further: potency means the concentration at half of the fitted maximal effect. A digest of the protocol:
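Cytotoxicity in repair-proficient parental chicken DT40 cells serves as the comparator for Rad54/Ku70- and Rev3-deficient lines. Cells were exposed to compounds for 40 h at 37 C/5% CO2, and ATP-based luminescence (CellTiter-Glo) measured viability.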
A general note: Quantitative high-throughput screening tests each substance at several concentrations.

A short description of assay [3]: qHTS assay for identifying genotoxic compounds that show differential cytotoxicity against isogenic chicken DT40 cell lines with known DNA damage response pathways - Rev3 mutant cell line (AID 743014). Further: nearly all actives have a fitted effect of over 55% in size. Further: potency means the concentration at half of the fitted maximal effect.
A short description of assay [4]: qHTS assay for identifying genotoxic compounds that show differential cytotoxicity against isogenic chicken DT40 cell lines with known DNA damage response pathways - Rad54/Ku70 mutant cell line (AID 743015). Further: nearly all actives have a fitted effect of over 60% in size. Further: potency means the concentration at half of the fitted maximal effect.
Assay [5] can be described thus: qHTS assay to identify small molecule antagonists of the androgen receptor (AR) signaling pathway - cell viability counter screen (AID 743033; further: nearly all actives have a fitted effect of over 45% in size).
In assay [6] the target is Androgen receptor (Homo sapiens) (UniProt P10275). Put plainly: qHTS assay to identify small molecule agonists of the androgen receptor (AR) signaling pathway using the MDA cell line (AID 743040; further: nearly all actives have a fitted effect of over 20% in size). A digest of the protocol: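 Cell-based luciferase reporter: MDA-kb2, MMTV promoter (AR + GR response elements). 16 h compound exposure at 37C; ONE-Glo, 30 min RT, luminescence.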
Chain of Androgen receptor (Homo sapiens) (P10275 whole entry, looked up): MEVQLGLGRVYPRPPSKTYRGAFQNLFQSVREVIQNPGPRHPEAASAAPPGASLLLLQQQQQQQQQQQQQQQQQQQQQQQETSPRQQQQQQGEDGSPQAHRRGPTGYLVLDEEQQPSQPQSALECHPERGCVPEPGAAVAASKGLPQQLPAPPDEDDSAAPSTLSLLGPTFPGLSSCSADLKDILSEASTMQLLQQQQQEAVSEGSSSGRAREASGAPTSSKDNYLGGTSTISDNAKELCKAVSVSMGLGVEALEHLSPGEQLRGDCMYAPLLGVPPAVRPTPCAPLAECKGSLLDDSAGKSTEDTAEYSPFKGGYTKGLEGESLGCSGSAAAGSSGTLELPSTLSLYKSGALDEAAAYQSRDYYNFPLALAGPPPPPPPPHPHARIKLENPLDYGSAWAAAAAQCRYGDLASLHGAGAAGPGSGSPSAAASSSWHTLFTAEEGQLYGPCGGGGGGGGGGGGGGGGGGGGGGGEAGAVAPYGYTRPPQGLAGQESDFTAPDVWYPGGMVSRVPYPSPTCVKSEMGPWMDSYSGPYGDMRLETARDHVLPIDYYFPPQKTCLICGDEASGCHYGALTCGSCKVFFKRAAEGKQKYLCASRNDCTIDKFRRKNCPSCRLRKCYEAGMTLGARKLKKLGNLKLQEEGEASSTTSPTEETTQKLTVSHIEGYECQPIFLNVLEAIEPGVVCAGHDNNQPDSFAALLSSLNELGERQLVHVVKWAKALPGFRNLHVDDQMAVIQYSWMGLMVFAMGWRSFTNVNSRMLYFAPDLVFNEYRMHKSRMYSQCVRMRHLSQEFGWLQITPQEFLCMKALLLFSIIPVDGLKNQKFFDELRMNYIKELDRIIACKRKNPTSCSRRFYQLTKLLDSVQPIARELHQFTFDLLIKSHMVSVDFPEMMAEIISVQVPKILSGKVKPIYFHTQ

For assay [7] the target is unchanged. Put plainly: qHTS assay to identify small molecule antagonists of the androgen receptor (AR) signaling pathway using the MDA cell line (AID 743042; further: nearly all actives have a fitted effect of over 55% in size). A digest of the protocol:
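MDA-kb2 cells (human breast carcinoma, stably carrying an MMTV-luciferase reporter responsive to AR and GR) were plated at 3,000 cells/well and preincubated 5 hr at 37C, then given compound plus R1881 agonist for 16 h. ONE-Glo luminescence was read.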

Assay [8] is described as follows: qHTS assay to identify small molecule antagonists of the thyroid receptor (TR) signaling pathway - cell viability counter screen (AID 743064). Further: nearly all actives have a fitted effect of over 50% in size. An outline of the steps:
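GH3.TRE-Luc rat pituitary cells dosed after 4 hr plating, co-stimulated with T3 at 1 nM final, incubated 23.5 h at 37 C. Viability measured in the same wells by CellTiter-Fluor fluorescence after 30 min further at 37 C.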

Assay [9] is described as follows: qHTS assay to identify small molecule antagonists of the thyroid receptor (TR) signaling pathway (AID 743065). Further: nearly all actives have a fitted effect of over 55% in size. Further: potency means the concentration at half of the fitted maximal effect. An outline of the steps:
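GH3.TRE-Luc rat pituitary cells carrying two TR response elements driving luciferase were plated for 4 h, given compound plus 1 nM T3 (final), and incubated 23.5 h at 37 C. ONE-Glo luminescence measured reporter inhibition; CellTiter-Fluor fluorescence tracked cytotoxicity.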

Assay [10] concerns thyroid hormone receptor (rat, GH3 cells). Kind of assay: qHTS assay to identify small molecule agonists of the thyroid receptor (TR) signaling pathway (AID 743066; calls by dose curve).
Assay [11] is described as follows: qHTS assay to identify small molecule antagonists of the estrogen receptor alpha (ER-alpha) signaling pathway - cell viability counter screen (AID 743074; calls by dose curve;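 further: HEK293 cells carrying ER-alpha-UAS-bla reporter stimulated with 17beta-estradiol; nearly all actives have a fitted effect of over 45% in size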).
Assay [12] concerns the target Estrogen receptor (Homo sapiens) (UniProt P03372). Kind of assay: qHTS assay to identify small molecule agonists of the estrogen receptor alpha (ER-alpha) signaling pathway (AID 743075; calls by dose curve;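 further: HEK293 GripTite cells with ER-alpha and UAS-driven beta-lactamase reporter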).
Assay [13] has the same target. Kind of assay: qHTS assay to identify small molecule agonists of the estrogen receptor alpha (ER-alpha) signaling pathway using the BG1 cell line (AID 743079). Further: nearly all actives have a fitted effect of over 20% in size.
The nature of assay [14]: qHTS assay to identify small molecule antagonists of the estrogen receptor alpha (ER-alpha) signaling pathway using the BG1 cell line (AID 743080; calls by dose curve;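 further: BG1 cells stimulated with 17beta-estradiol alongside compound; series mostly up to about 70 µM; nearly all actives have a fitted effect of over 25% in size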). An outline of the steps:
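Readout is ONE-Glo luminescence, taken 30 min at room temperature after reagent addition, preceded by a CellTiter-Fluor viability read; BG1-Luc-4E2 cells had received compound and 17beta-estradiol for 21.5 h at 37 C.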

In assay [15] the target is Aromatase (Homo sapiens) (UniProt P11511). Put plainly: qHTS assay to identify aromatase inhibitors (AID 743083).
Chain of Aromatase (Homo sapiens) (P11511 whole entry, looked up): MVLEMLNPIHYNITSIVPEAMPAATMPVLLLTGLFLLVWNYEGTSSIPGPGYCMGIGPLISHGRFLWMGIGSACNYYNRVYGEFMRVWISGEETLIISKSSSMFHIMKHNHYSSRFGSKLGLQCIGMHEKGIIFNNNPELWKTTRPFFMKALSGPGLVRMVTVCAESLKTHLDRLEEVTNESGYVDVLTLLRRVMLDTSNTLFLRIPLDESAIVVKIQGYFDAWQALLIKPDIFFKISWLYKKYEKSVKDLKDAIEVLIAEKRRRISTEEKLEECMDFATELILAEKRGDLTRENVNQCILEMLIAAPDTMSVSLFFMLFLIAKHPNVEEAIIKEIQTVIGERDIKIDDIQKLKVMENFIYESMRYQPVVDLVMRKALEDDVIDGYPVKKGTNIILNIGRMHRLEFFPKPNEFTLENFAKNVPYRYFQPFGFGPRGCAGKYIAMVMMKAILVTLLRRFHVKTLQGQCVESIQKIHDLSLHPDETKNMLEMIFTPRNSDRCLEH
Assay [16] is described as follows: qHTS assay to identify small molecule antagonists of the androgen receptor (AR) signaling pathway using the MDA cell line - cell viability counter screen (AID 743041; further: nearly all actives have a fitted effect of over 45% in size). An outline of the steps: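 In this qHTS counter assay, fluorescence intensity after CellTiter-Fluor addition indicated viability of MDA-kb2 AR-luc cells given compounds and R1881 for 16 h at 37C.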

The target of assay [17] is Estrogen receptor (Homo sapiens) (UniProt P03372). Kind of assay: qHTS assay to identify small molecule antagonists of the estrogen receptor alpha (ER-alpha) signaling pathway (AID 743069; active means well fitted curve in the direction sought with a large enough effect in the signal ratio in the repeat runs, not every such curve was filed as active; the % refers to the signal ratio). A digest of the protocol:
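A 17beta-estradiol challenge was applied right after compound transfer to ER-alpha-UAS-bla HEK293 cells previously kept in charcoal-stripped serum. Plates stood 18 hr at 37C and 5% CO2; fluorescence was read following 2 hr FRET substrate loading at room temperature.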

The nature of assay [18]: qHTS assay to identify small molecule antagonists of the estrogen receptor alpha (ER-alpha) signaling pathway using the BG1 cell line - cell viability counter screen (AID 743081).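 Further: compound given together with 17beta-estradiol as the ER stimulus; series mostly up to about 70 µM; nearly all actives have a fitted effect of over 45% in size.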

Where “and” joins values, the source holds several entries; their conditions need not be identical. Identical values can stand only once. Records with an inconclusive call do not appear. The source holds several records for some structures; these can differ, active in one and inactive in another. Calls of active or inactive are those of the source. Unless noted, the call rests on the fitted dose curve; in most records, active means well fitted curve in the direction sought with a large enough effect in the repeat runs; inconclusive means weak or mixed curves; inactive means no such curve, though single readings can be large; an effect the other way counts as inactive or inconclusive.

Chain of Estrogen receptor (Homo sapiens) (P03372 whole entry, looked up): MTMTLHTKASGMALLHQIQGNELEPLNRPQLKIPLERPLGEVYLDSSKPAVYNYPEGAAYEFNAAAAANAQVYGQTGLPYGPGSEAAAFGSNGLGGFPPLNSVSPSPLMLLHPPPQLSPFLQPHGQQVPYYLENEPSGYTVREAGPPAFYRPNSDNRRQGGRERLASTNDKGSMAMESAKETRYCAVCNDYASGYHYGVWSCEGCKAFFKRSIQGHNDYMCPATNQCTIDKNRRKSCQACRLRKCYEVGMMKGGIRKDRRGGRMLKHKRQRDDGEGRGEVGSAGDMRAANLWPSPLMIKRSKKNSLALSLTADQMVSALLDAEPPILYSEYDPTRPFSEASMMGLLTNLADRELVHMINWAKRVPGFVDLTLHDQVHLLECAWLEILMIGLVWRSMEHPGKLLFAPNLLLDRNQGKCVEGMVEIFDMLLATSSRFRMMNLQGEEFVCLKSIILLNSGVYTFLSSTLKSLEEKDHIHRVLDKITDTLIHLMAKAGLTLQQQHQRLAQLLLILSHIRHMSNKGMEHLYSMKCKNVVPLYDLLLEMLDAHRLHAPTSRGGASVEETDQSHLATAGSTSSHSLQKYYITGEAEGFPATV

Regarding `COP(=S)(OC)Oc1ccc([N+](=O)[O-])cc1Cl`, the Potency entry in assay [1], in assay [2], in assay [3], in assay [4], in [5] and in assay [6] was “inactive” each time. The Potency result in assay [7], in assay [8], in assay [9], in assay [10], in assay [11] and in assay [12] was “inactive” each time. Besides, the Potency entry in assay [13], in assay [14] and in assay [15] was “inactive” throughout.
Consider `CCBr`, for which the Potency entry in assay [1], in [2], in [3], in [4], in [5] and in [16] was “inactive” in each case. Also, the Potency entry in assay [8], in assay [9], in [10], in [17], in assay [11] and in [12] was “inactive” throughout. The Potency entry in assay [13], in assay [14], in assay [18] and in [15] was “inactive” each time.
For `CCCCOC(=O)c1ccccc1C(=O)OCc1ccccc1`, the Potency entry in [1], in assay [3], in [5], in assay [16], in assay [8] and in [9] was “inactive” in each case. Also, the Potency result in assay [10], in assay [11], in assay [18] and in [15] was “inactive” each time. In addition, the Potency entry was “inactive and 48.6 µM (active)” in [2]; 51.4 µM (active) in [4].
Consider `C=CC(=O)OCC(C)O` (stereo not drawn), for which the Potency entry in assay [1], in [2], in assay [3], in [4], in assay [5] and in [16] was “inactive” in each case. Besides, the Potency entry in assay [8], in assay [9], in [10], in assay [17], in assay [13] and in [14] was “inactive” in each case. In addition, the Potency entry in [18] is “inactive”.
With `CC(Cl)Cl`, the Potency result in [1], in assay [2], in assay [3], in assay [4], in assay [5] and in assay [16] was “inactive” each time. For the same compound, the Potency result in assay [8], in assay [9], in assay [10], in assay [17], in assay [11] and in assay [12] was “inactive” each time. The Potency result in assay [14], in assay [18] and in [15] was “inactive” in each case.
With `Nc1nc(N)nc(N)n1`, the Potency result in assay [1], in assay [2], in assay [3], in [4], in assay [5] and in assay [16] was “inactive” in each case. Further, the Potency entry in assay [8], in [9], in assay [10], in assay [11], in assay [18] and in assay [15] was “inactive” each time.
Consider `O=S(=O)(Cl)c1ccccc1`, for which the Potency entry in [1], in assay [2], in [3], in assay [4], in assay [5] and in [16] was “inactive” each time. The Potency entry in assay [8], in assay [9], in [10], in assay [11], in [18] and in assay [15] was “inactive” each time.
Regarding `CCC(Cl)CCl` (stereo not drawn), the Potency result in assay [1], in [2], in [3], in assay [4], in [5] and in [16] was “inactive” throughout. The Potency entry in assay [8], in [9], in [10], in assay [17], in [11] and in assay [12] was “inactive” throughout. The Potency entry in assay [13], in assay [14], in [18] and in assay [15] was “inactive” in each case.
In the case of `C/C=C/C=O`, the Potency result in assay [1], in assay [2], in [3], in assay [4], in assay [5] and in assay [16] was “inactive” in each case. The Potency entry in [8], in [9], in assay [10], in assay [11], in assay [18] and in [15] was “inactive” in each case.
As to `CCCCCCCCOC(=O)c1ccc(C(=O)OCCCCCCCC)c(C(=O)OCCCCCCCC)c1`, the Potency entry in assay [1], in [2], in assay [3], in assay [4], in assay [5] and in assay [16] was “inactive” each time. Moreover, the Potency entry in assay [8], in assay [9], in [10], in assay [11], in assay [18] and in [15] was “inactive” in each case.
Turning to `C=CCN1CC[C@]23c4c5ccc(O)c4O[C@H]2C(=O)CC[C@@]3(O)[C@H]1C5`, the Potency result in assay [1], in [2], in [3], in [4], in assay [5] and in assay [16] was “inactive” each time. The Potency entry in assay [8], in [9], in [10], in [11], in assay [18] and in assay [15] was “inactive” in each case.
With `CC(C)(Cl)[N+](=O)[O-]`, the Potency entry in assay [1], in assay [2], in [3], in assay [4], in assay [5] and in [16] was “inactive” in each case. Also, the Potency result in assay [8], in assay [9], in [10], in assay [11], in assay [18] and in assay [15] was “inactive” in each case.
Regarding `CCOP(=O)(OCC)Oc1ccc([N+](=O)[O-])cc1`, the Potency entry in assay [1], in assay [2], in [3], in assay [4], in assay [5] and in assay [16] was “inactive” each time. Further, the Potency entry in assay [8], in assay [9], in assay [10], in assay [11] and in assay [18] was “inactive” throughout.
As to `CN1C(=O)NC(=O)C(C)(C2=CCCCC2)C1=O` (stereo not drawn), the Potency result in [1], in assay [2], in assay [3], in assay [4], in [5] and in assay [16] was “inactive” throughout. The Potency result in assay [8], in [9], in [10], in assay [11], in [18] and in [15] was “inactive” each time.
For `CN(N=O)c1ccc([N+](=O)[O-])cc1`, the Potency result in assay [1], in [2], in assay [3], in assay [4], in assay [5] and in [16] was “inactive” in each case. Moreover, the Potency result in assay [8], in [9], in assay [10], in assay [17], in assay [11] and in [12] was “inactive” in each case. Also, the Potency result in assay [13], in [14], in assay [18] and in [15] was “inactive” throughout.
Regarding `O=C1CN=C(c2ccccc2)c2cc(Cl)ccc2N1CC1CC1`, the Potency entry in [1], in assay [5], in assay [16], in assay [8], in assay [10] and in assay [11] was “inactive” throughout. For the same compound, the Potency entry in [18] and in assay [15] was “inactive” throughout. Besides, the Potency in assay [2] is 18.8 µM (active); in assay [3] it was 29.8 µM (active) and 64.2 µM (active); in assay [4], 26.6 µM (active); in assay [9], 21.1 µM (active) and 51 µM (active).
On to `CCC(Br)(CC)C(=O)NC(N)=O`, for which the Potency entry in assay [1], in assay [2], in assay [4], in assay [5], in assay [16] and in assay [8] was “inactive” each time. The Potency entry in assay [9], in assay [10], in [11], in [18] and in assay [15] was “inactive” each time. In assay [3], the Potency is 54.5 µM (active).
Regarding `Clc1cc(Cl)c(Cl)c(Cl)c1`, the Potency result in assay [1], in assay [2], in assay [3], in [4], in assay [5] and in [16] was “inactive” in each case. Besides, the Potency result in assay [8], in [9], in assay [10], in [17], in assay [11] and in assay [12] was “inactive” throughout. For the same compound, the Potency result in assay [14], in assay [18] and in assay [15] was “inactive” throughout.
In the case of `Cn1cc[n+](C)c1` (tested in a mixture with another compound), the Potency entry in assay [1], in [2], in [3], in assay [4], in assay [5] and in assay [16] was “inactive” in each case. Also, the Potency result in assay [8], in assay [9], in [10], in assay [17], in assay [11] and in assay [12] was “inactive” each time. For the same compound, the Potency entry in [13], in [14], in assay [18] and in assay [15] was “inactive” in each case.

The values are drawn from PubChem BioAssay (Tox21).
